# Eya2 phos inh = qHTS Assay for Inhibitors of the Phosphatase Activity of Eya2; recombinant Eya2, OMFP fluorescence dephosphorylation (OMFP is methylfluorescein phosphate); Potency, µM (titrated, usually from 76.9 µM), without a hit: at the top dose activity, negative = inhibition, hits mostly inhibitors; 330,000 compounds, 0.006% hits; also: potency is read from the fitted curve at half-maximal effect
# Target sequence (O00167 whole entry, looked up): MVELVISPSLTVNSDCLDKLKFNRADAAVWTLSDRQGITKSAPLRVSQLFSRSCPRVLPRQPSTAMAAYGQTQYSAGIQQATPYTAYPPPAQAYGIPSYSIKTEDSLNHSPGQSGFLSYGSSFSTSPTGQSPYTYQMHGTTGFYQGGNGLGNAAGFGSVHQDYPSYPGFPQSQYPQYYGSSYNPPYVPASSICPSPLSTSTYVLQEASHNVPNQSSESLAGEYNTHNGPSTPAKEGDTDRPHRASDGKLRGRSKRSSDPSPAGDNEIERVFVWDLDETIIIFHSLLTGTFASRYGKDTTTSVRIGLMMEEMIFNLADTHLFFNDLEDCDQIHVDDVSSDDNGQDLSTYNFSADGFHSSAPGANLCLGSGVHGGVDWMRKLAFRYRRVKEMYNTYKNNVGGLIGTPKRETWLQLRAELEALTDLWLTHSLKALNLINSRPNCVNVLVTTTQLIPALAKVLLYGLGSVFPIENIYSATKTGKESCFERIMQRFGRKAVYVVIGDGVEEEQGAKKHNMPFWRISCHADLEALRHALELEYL
#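 Eya2 (0.2 uM) preincubated 10 min at ambient with compound, then OMFP substrate added at 50 uM; 10 min reaction in 50 mM HEPES pH 7.5, 50 mM NaCl, 5 uM MgCl2, 0.05% BSA, 1 mM DTT. Fluorescence read at Ex 485/Em 525 nm.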
# CtBP-E1A inh = qHTS Assay for Inhibitors of the CtBP/E1A Interaction. AlphaScreen GST-E1A/His-CtBP binding, 1536-well; active compounds read low. activity change, % (no concentration beside the values). AID 651724, 2012. 340,000 compounds, 0.49% hits. CtBP / adenovirus E1A interaction (AlphaScreen); in the data active = activity change below about -65%; inconclusive = mostly about -30% to -63%
#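 Steps: dispense buffer (Tris pH 8.0, NaCl 300 mM, TCEP 1 mM, BSA, Tween 20); add 5X protein mix (GST-E1A, His-CtBP, 125 nM each); pin 23 nL compound; 2 h at 37 °C, dark; add 5X beads (50 ug/mL); 1 h; read.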
# TrxR1 substrate = qHTS Assay for Substrates of Mammalian Selenoprotein Thioredoxin Reductase 1 (TrxR1): qHTS; 390,000 compounds, 0.01% hits; Potency, µM (top dose mostly 114 µM), for inactives: top-dose activity change, negative = substrate turnover; Thioredoxin reductase 1, cytoplasmic (Rattus norvegicus), O89049; purified TrxR1 substrate turnover, NADPH consumption readout; also: potency is read from the fitted curve at half-maximal effect; nearly all actives have a fitted effect of over 50% in size
#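 Rat TrxR1, dispensed at 90 nM, was prereduced with 400 uM NADPH (final) for 5 min at ~22 deg C, then incubated with compound 15 min before 400 uM selenite. A first-read NADPH fluorescence drop versus no-compound background flagged substrates.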
# TrxR1 inh = qHTS Assay for Inhibitors of Mammalian Selenoprotein Thioredoxin Reductase 1 (TrxR1): qHTS; Thioredoxin reductase 1, cytoplasmic (Rattus norvegicus), O89049; recombinant rTrxR1, NADPH fluorescence consumption, selenite substrate; Potency, µM (doses to about 114 µM), for inactives: top-dose activity change, negative = inhibition, actives largely listed as inhibitors; 390,000 compounds, 1% hits; AID 588453, 2011; also: potency is read from the fitted curve at half-maximal effect; nearly all actives have a fitted effect of over 65% in size
#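 Rat TrxR1 (90 nM in the dispensed reagent) was pre-reduced with 400 uM NADPH for 5 min at room temperature, then incubated with compound for 15 min. After 400 uM selenite was added, NADPH fluorescence (Ex 340/Em 450 nm) was followed for 8 min.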
# Six1-Eya2 inh = qHTS Assay for Inhibitors of the Six1/Eya2 Interaction; activity change, % (concentration not given with the values); 360,000 compounds, 0.56% hits; AID 651725, 2012; Homeobox protein SIX1 (Homo sapiens) + Protein phosphatase EYA2 (Homo sapiens), …; AlphaScreen GST-Six1/His-Eya2 binding, biochemical; active compounds read low; in the data active = activity change below about -65%; inconclusive = mostly about -30% to -63%
#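 Compounds are tested against tagged Six1 and Eya2 proteins bridged by glutathione donor and nickel acceptor beads; after a one-hour incubation at 37 °C without light, AlphaScreen emission is recorded.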
# GALK inh = qHTS Assay for Inhibitors of Human Galactokinase (GALK); Potency, µM (top dose mostly 57.5 µM), for the others: at the highest dose activity change, negative = inhibition, most hits filed as inhibitors; Purified GALK, Kinase-Glo residual ATP luminescence; P51570; 270,000 compounds, 0.007% hits; also: potency is read from the fitted curve at half-maximal effect
#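 Compounds were pin-transferred into ATP buffer (35 uM final), then GALK plus galactose (5 nM, 100 uM final) was added. After 1 h at room temperature, Kinase-Glo Plus was added and luminescence read after 10 min.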
# Starred values were filed as active, the others as inactive; ? = inconclusive; / = no result shown; ! = a repeat was not active; [ ] = another dose, or the depositor's remark. Sampled rows, rich in hits. Any-hit rate of the full collection: about 1.5%. Unless noted, calls follow the shape of the dose curve; as a rule, active = well fitted curve in the direction sought with a large enough effect; inconclusive = small, poorly fitted or top-dose-only effect, or another doubt; inactive = no such curve, though single readings can be large; an effect the other way counts as inactive or inconclusive. % is scaled to controls: 0 for no effect and ±100 for the full control effect.
SMILES,Eya2 phos inh,CtBP-E1A inh,TrxR1 substrate,TrxR1 inh,Six1-Eya2 inh,GALK inh
CC(=C\C(=O)O)/C(=C/c1ccc(C)o1)C(=O)O,-3.5%,0.0,-4.9%,70.8µM*,-0.3,/
CCOC(=O)/C=C1\CN(Cc2cc(OC)c(OC)c(OC)c2)S(=O)(=O)c2ccc(C(F)(F)F)cc21,-17.6%,-0.2,0.3%[57.1 µM],50.1µM*!,3.8,/
NC(Cc1cnc[nH]1)c1csc(Nc2ccc(C(F)(F)F)cn2)n1 (stereo not given),/,-91.7*,/,/,-89.7*,/
CCOc1ccc(/C=C(\C#N)C(=O)NCC2CCCO2)cc1OCC (stereo not given),1.3%,-65.6*,-16.3%,-26.0%,-5.0,0.4%
CN(C)Cc1c(O)ccc2ccccc12,2.5%,4.3,15.5%,?,-1.5,5.5%
COc1cc(C2Nc3cccc4cccc(c34)N2)ccc1OC(C)=O,3.4%,-23.2,1.2%,10µM*,-20.0,0.7%
Cc1ccc(N2C(=O)CC(Sc3ccccc3C(=O)O)C2=O)c([N+](=O)[O-])c1 (stereo not given),-4.3%,-7.5,-2.8%,79.4µM*,-3.8,4.4%
Cc1cc(C#Cc2c(-c3ccccc3)n(C)c3ccccc23)ccc1F,13.4%,33.4,13.9%,35.5µM*,23.6,/
O=C(NC1CCCC1)C(c1ccc(F)cc1)N(Cc1ccc(Cl)cc1)C(=O)CCl (stereo not given),-4.8%,-2.9,-5.1%,?,14.9,-3.6%
CCOc1ccccc1-c1nc(SCC(=O)c2ccc(OC)c(Br)c2)n[nH]1,/,/,-9.5%,-6.6%,/,/
CCCCNC(=S)Nc1ccc2[nH]c(=O)[nH]c2c1,2.9%,-66.9*,10.6%[57.1 µM],3.6%[57.1 µM],5.7,-1.4%
COc1ccccc1NC(=O)CSC1=Nc2ccccc2C2=NC(Cc3ccccc3)C(=O)N12 (stereo not given),/,/,-3.4%[57.1 µM],2.2%[57.1 µM],/,/
COC(=O)c1sc2nc(-c3ccco3)ccc2c1N,-14.4%,-1.2,-9.2%,?,-2.1,0.9%
COc1ccc(-c2nc(-c3ccc(O)cc3O)cs2)cc1OC,-2.8%,-23.8,3.0%,25.9%[57.1 µM],-25.8,-5.5%
CCN1CCN(C(c2cccc(OC)c2)c2c(O)cc(C)n(Cc3ccco3)c2=O)CC1 (stereo not given),/,/,2.1%[57.1 µM],11.2µM*,/,/
Cc1ccc(Cc2c(C)nc3c(-c4ccccc4)c(C)[nH]n3c2=O)cc1,/,/,6.4%[11.4 µM],12.3%,/,/
CS(=O)(=O)c1ncc(Cl)c(C(=O)Nc2ccc3ccccc3c2)n1,0.9%,0.0,7.7%,12.6µM*,-27.2,3.3%
Cc1ccc(CCNC(=O)CCCn2c(=O)c3cccn3c3ccc(F)cc32)cc1,/,/,-0.1%,22.4%,/,/
CCn1c(N)nc2c1c(=O)n(C)c(=O)n2C,7.1%,21.3,5.9%,17.1%,12.3,1.0%
Cn1cnnc1SCC(=O)c1cc2ccccc2oc1=O,-4.4%,-16.2,6.9%,7.08µM*,-28.8,0.4%
Cc1n[nH]c(=O)nc1NCc1ccco1,7.1%,-5.4,9.6%,17.7%,11.1,0.3%
Cc1cccc(NC(=S)c2nc3ccccc3s2)c1,-2.4%,-80.7*,-1.7%,-10.6%,-75.4*,-3.2%
COc1ccc(CN(C(=O)/C=C/c2ccco2)C2CCS(=O)(=O)C2)cc1OC (stereo not given),-2.8%,0.4,-12.4%,15.8µM*,-4.0,-3.2%
Cc1cccc(C)c1NC(=S)N(CCN(C)C)C(C)c1ccccn1 (stereo not given),-5.3%,-72.1*,5.4%,8.9%,-82.9*,-0.4%
CCOC(=O)N1CCN(/[N+]([O-])=N/OCOC)CC1,/,/,4.4%,15.5%,/,/

# Bioassay records (PubChem)
